According to ChEMBL document CHEMBL4888484, “Replenishing the malaria drug discovery pipeline: Screening and hit evaluation of the MMV Hit Generation Library 1 (HGL1) against asexual blood stage Plasmodium falciparum ,using a nano luciferase reporter read-out” (2022):
Among all 150,000 compounds or so, about 540 (0.36%) showed an effect of 50% or more. The sample as a whole holds a higher share of strong results than the screen did.

test system: Plasmodium falciparum; test: Primary screen in NF54 nanoGlo assay, in single point, at 2uM, 72h; a lower Z score goes with more inhibition; assay type: functional, Erythrocyte; conditions: timepoint 72 hour

Compound	% Inhibition	Z score
CC1(C)C[C@@H](NC(=O)[C@H]2CC[C@H](Cn3cnc4ccccc4c3=O)CC2)CCO1	-6%	0.79
CC1CN(C(=O)CN(C)c2cnccn2)CC(C)O1 (stereo not given)	-5%	0.83
CC(NCC1COC(C)(C)O1)c1cc(Cl)c(N)c(Cl)c1 (stereo not given)	2%	-0.28
O=C(Cn1cc(F)ccc1=O)N1CCc2ccccc21	-8%	1.07
CC1C(C(F)(F)F)OCCN1C(=O)NC1CCCC1Cc1ccccn1 (stereo not given)	-4%	0.71
Cc1nnc(NCc2ccc(-c3cccc(Cl)c3Cl)o2)n1C	-8%	0.79
Clc1ccccc1OCCn1nc(C2CC2)nc1C1CC1	2%	-0.37
CS(=O)(=O)N1C[C@H]2CC[C@@H](C1)N(CC(=O)N1CCc3ccccc31)C2	-9%	1.92
c1cc(Oc2ccc3nnnn3n2)cc(-c2nnco2)c1	-14%	1.28
Cc1ccsc1CN(Cc1ccccc1)C(=O)CN(C(=O)C1CCCC1)C1CCCCC1	-2%	0.35
COc1cn(CC(=O)NC2CCN(Cc3ccccc3)CC2)c(CN2CCOCC2)cc1=O	7%	-0.83
CC(=O)c1cccc(NC(=O)N2CCC3(CCC3)C2)c1	-6%	1.19
COc1ccc(F)c(-c2cc(N)nc(N(C)C)n2)c1	-15%	2.16
Cn1cnc2c(NCC(=O)N3CCN(c4ccccc4)CC3)ncnc21	-1%	0.15
Cc1cc(C)nc(NC[C@H](O)COc2ccc(F)cc2)n1	5%	-0.6
O=C(CN1C=CCC=C1c1nc(-c2ccc(Br)cc2)cs1)c1ccccc1	65%	-4.25
COc1ccc(-c2nn(-c3ccccc3C)cc2CN(C)Cc2nccn2C)cc1F	-8%	1.05
Cc1cc(NC(=O)C2CCC(C3CC3)CC2)n2ncnc2n1 (stereo not given)	-7%	0.83
COc1ccc([C@H]2CC(=O)Nc3cccc4c3c2cn4Cc2ccccc2)cc1	-4%	0.51
COc1cc(OC)cc(-c2c3c(O)nn(C(C)C)c3nc3[nH]c(=O)n(C)c23)c1	-3%	0.3
CCc1ccc(-c2cc3n(n2)C[C@@](C)(C(=O)NC2CCCCC2)N(c2cc(C)cc(C)c2)C3=O)cc1	71%	-11.34
COc1cc(NC(=O)N2Cc3cn[nH]c3CC(C)(C)C2)c(C)c(OC)c1	13%	-1.52

Compound	% Inhibition	Z score
C[C@@H](C(=O)Nc1nnc[nH]1)c1ccc2c(c1)[nH]c1ccc(Cl)cc12	-7%	0.71
CCC(=O)N1CCC(NCc2csc3ccccc23)C(CC)C1 (stereo not given)	-13%	1.94
CCc1cc(N2CCN(CCc3ccccc3)C(=O)C2)ncn1	-15%	2
CC(=O)Nc1c(-c2ccc(C)cc2)c(C)nn1-c1ccc(C(=O)Nc2cc(C)ccn2)cc1	59%	-6.89
CCc1nn(C)cc1NC(=O)N1CCN(C(=O)c2ccc(F)cc2)CC1	5%	-0.74
Nc1ccnc2c(-c3ccncc3)cccc12	-2%	0.26
CC(C)(C)OC(=O)NC1CCCC1Nc1cnn(-c2ccccn2)c1 (stereo not given)	-13%	1.28
O=C(Cn1cc(-c2ccccc2)ncc1=O)NC[C@@H]1CCCN2CCCC[C@H]12	-8%	0.97
COCC(=O)Nc1cc(C2CC2)nn1-c1nc(C)cc(=O)[nH]1	4%	-0.78
O=C1CCC(C(=O)N2CCC[C@H]2c2ccncc2)=NN1c1ccccc1	67%	1.73
O=C(ON1C(=O)CCC1=O)c1cc2ccccc2[nH]1	61%	-0.88
C[C@@H](C(=O)Nc1ccc(F)cc1)N1CCC(NS(=O)(=O)c2cccs2)CC1	32%	-3.04
COc1ccc2nc(O)c(C(=O)Nc3ccc4c(c3F)CCNC4)cc2c1	99%	-18.01
Cc1cccc2c1OCC[C@@H]2NCc1cnn(C(C)C)c1	0%	0
CC(C)N(CC(=O)Nc1nccs1)C(=O)COCc1ccccc1	-7%	0.71
CCOc1cc(CNc2cc(C)ccc2C)cc(Br)c1OCC(=O)Nc1ccccc1	-2%	0.3
O=C(COc1ccccc1Cl)Nc1ccc(C2(c3ccc(NC(=O)COc4ccccc4Cl)cc3)c3ccccc3-c3ccccc32)cc1	38%	-1.02
CNS(=O)(=O)CC1CCCN1CC1CCC(C)O1 (stereo not given)	-5%	0.75
CC(C)C(=O)N1CCN(c2ccc(Br)cc2)C(=O)[C@@H]1C	-12%	1.14
C[N+]1(CCCC(=O)c2ccc3c(c2)OCCO3)CCC(c2ccccc2)C1 (stereo not given)	73%	-8.3
CCN(CC)C(=O)c1cnc2snc(C)c2c1N1CCC(C(=O)Nc2cc(F)ccc2F)CC1	6%	-0.96
CCOc1ccc2nc(CN(Cc3cnn(C)c3)C3CC3)ccc2c1	-7%	1.15

Compound	% Inhibition	Z score
CCn1nc(C)cc1C(=O)N[C@H]1CC2(CCCCC2)Oc2ccccc21	-13%	1.49
c1cc(-c2nc3cc4ccccc4cc3[nH]2)nc(-c2nc3cc4ccccc4cc3[nH]2)c1	100%	-18.05
Oc1nc(N2CCOC3(CCCC3)C2)ncc1F	55%	-9.19
COC(C)(C)CCC[C@H](C)CCNCC(C)(C)N1CCOCC1	1%	-0.18
O=C1[C@@H]2C(c3ccccc3Cl)=NO[C@@H]2C(=O)N1c1ccc2ccccc2c1	-9%	1.2
COc1ccc(-c2nc(C)cc(C)c2CNC(=O)c2ccco2)cc1	-2%	0.33
C#CCOCC(O)CN(Cc1c(-c2ccccc2)noc1N1CCC(C)CC1)CC1CCCO1 (stereo not given)	59%	1.43
COc1ccc(Cl)cc1N(Cc1ccccc1)Cc1ccccc1	-2%	0.32
CCN1CCN(C2CCN(Cc3c[nH]c4ccccc34)CC2)CC1	5%	-0.83
Cn1ccc(NS(=O)(=O)c2cccc3c2N=S=N3)n1	-1%	0.06
CC(C)N(CC1CCC1)C(=O)NC1CCC(Oc2cnccn2)CC1 (stereo not given)	29%	-3.26
Cc1noc(C)c1S(=O)(=O)NC1(C(=O)Nc2ccsc2)CCCC1	-8%	1.08
Cn1ccnc1CN(Cc1cccnc1)C1CCCCCC1	2%	-0.44
CCc1nnc(CNC(=O)C(=O)c2ccco2)o1	-5%	0.65
O=C(c1cnn(Cc2ccccc2)c1)N1CCC[C@@H]1CO	5%	-0.66
Oc1ccccc1-c1cc(-c2ccccc2)c2c(ccc3ccccc32)n1	-5%	0.64
CN1CC[C@H](c2nc3cc(F)ccc3[nH]2)C1	-1%	0.12
O=c1nc2n(nc1-c1ccc(F)cc1)C1(CCCC1)Nc1ccccc1-2	-9%	0.98
CC1CC(N)CCN1C(=O)c1cccc(-c2noc(C3CC3)n2)c1 (stereo not given)	56%	0.5
O=C(NCCn1c(=O)[nH]c2ccsc2c1=O)c1ccccc1Cl	-10%	1.7
Cc1ccccc1C(=O)N1[C@H](C(=O)NC2CC2)COC12CCN(C(=O)c1ccc(F)cc1)CC2	-2%	0.23
COc1cccc(OC)c1-c1cncc(C(=O)NCC2CC2)c1	-9%	1.48

Compound	% Inhibition	Z score
C[N+]1(C/C=C/C(O)(c2ccccc2)c2ccccc2)CCCCC1	12%	-1.05
Cn1n[n+](CC(=O)Nc2ccccc2Cl)c2ccccc21	41%	-0.29
CCCN(CC(=O)N(Cc1ccco1)C[C@H]1CCCO1)C(=O)c1ccc(C)cc1	-8%	1.14
O=C1c2ccccc2C(c2ccc(NC(=O)c3cccc4ccccc34)cc2)(c2ccc(NC(=O)c3cccc4ccccc34)cc2)c2ccccc21	95%	-13.49
CC(C)Nc1nc2nonc2n2nnnc12	31%	-3.95
CCOC(=O)CCn1cc(F)c(=O)[nH]c1=O	74%	-6.55
Cc1ccccc1NC(=O)CN1CCN(Cc2ccccc2)S1(=O)=O	-18%	1.6
COc1ccc(CN(Cc2nnn(C)n2)C2CCCCC2)cc1OC	-7%	1.05
O=C(Nc1ccc(C2(c3ccc(NC(=O)c4ccc(F)cc4)cc3)c3ccccc3C(=O)c3ccccc32)cc1)c1ccc(F)cc1	77%	-2.85
Cn1nc(N2CC[C@H](NC(=O)C3CCCCC3)C2)ccc1=O	-6%	0.81
COc1nc(N[C@H]2CCCN(C)C2)ncc1F	3%	-0.5
CC(C)c1nc(C(=O)Nc2[nH]c(=O)ncc2F)cs1	88%	-15.46
COc1ccc(Nc2nc(COC(=O)Cn3cnc4c3c(=O)n(C)c(=O)n4C)cs2)cc1	-6%	0.88
COCC(=O)N[C@H]1CO[C@H]2[C@@H]1OC[C@@H]2Nc1nccc(-c2ccc(OC)cc2)n1	-5%	0.87
Cn1nccc1[C@@H]1CN(C(=O)NCc2ccon2)CCO1	-3%	0.43
C[C@@H](CN1CCOCC1)NC(=O)c1cccc2c1C(=O)OC2(C)C	2%	-0.36
CC(C)c1ocnc1C(=O)NC[C@H]1[C@H](c2ccccc2)C1(F)F	-3%	0.47
O=C1N[C@H]2C[C@@H](C(=O)NC[C@H]3O[C@H](CCOc4cc(-c5ccccc5)ccc41)CC[C@@H]3O)N(Cc1ccc(Cl)c(F)c1)C2	37%	-4.16
COc1cc(C(=O)Nc2nc(C)nn2C)ccc1Cl	-9%	1.22
